Results filed as inconclusive are left out. Active and inactive are the calls of the source. The call rests on the fitted dose curve; in most records, active means well fitted cell-killing curve with a large enough effect; inconclusive means small, poorly fitted or top-dose-only effect, or effect the other way; inactive means flat fitted curve, though single readings scatter. Where a SMILES comes first, the peptide text is derived from it. [ ]: non-standard residue; d: D form.
Experiments:
Assay in all cases: Primary qHTS to identify gynecologic anti-cancer compounds using libraries of approved drugs and bioactive compounds (AID 1345084); further: nearly all actives have a fitted effect of over 55% in size
Details in all cases: Gynecologic cancer cell panel viability, ATPlite luminescence, 48 h; series mostly up to 57.5 µM
[1] = test system: OV90
How it was run: (§1)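 Luminescence from the ATPlite ATP-monitoring reagent indicates viable cell number; lower signal means cytotoxicity. Cells received compound 16 h after seeding and were exposed for 48 h across five concentrations.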

[2] = test system: PA-1
How it was run: as §1

[3] = test system: SKOV3
How it was run: as §1

[4] = test system: Tov-21-G
How it was run: as §1

[5] = test system: Tov112D
How it was run: as §1
On the % scale 0 is the no-effect control and ±100 the full control effect.

CC(=O)O[C@H](C[C@@H](C)[C@H]1C(=O)[C@H](O)[C@@]2(C)[C@@H]3CCC4C(C)(C)[C@@H](O[C@@H]5OC[C@H](O)[C@H](O)[C@H]5O)CC[C@@]45C[C@@]35CC[C@]12C)[C@@H]1OC1(C)C (stereo not given in full)
inactive: Potency [1] | Potency [2] | Potency [3] | Potency [4] | Potency [5]

CC(=O)N[C@H]1CCN(c2ccc(C3=NOC(CN[S+](=O)([O-])C(C)C)C3)cc2F)C1 (stereo not given in full)
inactive: Potency [1] | Potency [2] | Potency [3] | Potency [4] | Potency [5]

CC(=O)c1c(C)cc(O[C@@H]2O[C@H](CO)[C@@H](O)[C@H](O)[C@H]2O)cc1O
inactive: Potency [1] | Potency [2] | Potency [3] | Potency [4] | Potency [5]

OCC1=CC[C@@H]2C=CO[C@@H](O[C@@H]3O[C@H](CO)[C@@H](O)[C@H](O)[C@H]3O)[C@H]12
inactive: Potency [1] | Potency [2] | Potency [3] | Potency [4] | Potency [5]

NC1CCC(N[C@@H]2C[C@H]2c2ccccc2)CC1 (stereo not given in full)
inactive: Potency [1] | Potency [2] | Potency [3] | Potency [4] | Potency [5]

O=C1C[C@@H](c2ccc(O)cc2)Oc2cc(O)ccc21
inactive: Potency [1] | Potency [2] | Potency [3] | Potency [4] | Potency [5]

C/C=C/C=C/C=C/C(=O)O[C@@H]1C=C(CO)C(O)(C(=O)O)[C@@]2(C)CCCC(C)(C)[C@H]12 (stereo not given in full)
inactive: Potency [1] | Potency [2] | Potency [3] | Potency [4] | Potency [5]

CC1(C)CC[C@]2(C(=O)O[C@@H]3O[C@H](CO)[C@@H](O)[C@H](O)[C@H]3O)CC[C@]3(C)C(=CCC4[C@@]5(C)C[C@@H](O)[C@H](O)C(CO)(CO)C5CC[C@]43C)C2[C@@H]1O (stereo not given in full)
inactive: Potency [1] | Potency [2] | Potency [3] | Potency [4] | Potency [5]

CC(c1c[nH]c2ccccc12)C(O)C(=O)O (stereo not given)
inactive: Potency [1] | Potency [2] | Potency [3] | Potency [4] | Potency [5]

O=C(NN1CCCCC1)c1nn(-c2ccc(Cl)cc2Cl)c(-c2ccc(C#Cc3ccc(C(F)(F)F)cc3)s2)c1CNS(=O)(=O)N1CCCC1
inactive: Potency [1] | Potency [2] | Potency [3] | Potency [4] | Potency [5]

CC(=O)O[C@@H]1C[C@]2(C)[C@@]3(CCC4[C@@]5(C)CC[C@H](O[C@@H]6O[C@H](C(=O)O)[C@@H](O)[C@H](O[C@@H]7O[C@H](CO)[C@H](O)[C@H](O)[C@H]7O[C@@H]7O[C@@H](C)[C@H](O)[C@@H](O)[C@H]7O[C@@H]7OC[C@](O)(CO)[C@H]7O)[C@H]6O[C@@H]6O[C@H](CO)[C@H](O)[C@H](O)[C@H]6O)C(C)(C)C5CC[C@]42C)O[C@@H](O)[C@]12C3CC(C)(C)[C@@H](OC(=O)/C=C/c1ccc(O)c(O)c1)[C@@H]2OC(=O)/C=C/c1ccccc1 (stereo not given in full)
inactive: activity change, negative = cytotoxicity [1] -7.75% [at 6.55 µM] | activity change, negative = cytotoxicity [2] 24% [at 6.55 µM] | activity change, negative = cytotoxicity [3] 3.32% [at 6.55 µM] | activity change, negative = cytotoxicity [4] 17% [at 6.55 µM] | activity change, negative = cytotoxicity [5] 6.15% [at 6.55 µM]

COC(=O)C1=CO[C@@H](O[C@@H]2O[C@H](CO)[C@@H](O)[C@H](O)[C@H]2O)[C@@H]2[C@@H](C)[C@@H](O)C[C@H]12
inactive: Potency [1] | Potency [2] | Potency [3] | Potency [4] | Potency [5]

CCc1cc2c(=O)c(-c3nc4ccccc4s3)coc2c(CN2CCCCC2)c1O
inactive: Potency [1] | Potency [2] | Potency [3] | Potency [4] | Potency [5]

COC1CC(=O)CCC(C)OC(=O)CC1O (stereo not given)
inactive: Potency [1] | Potency [2] | Potency [3] | Potency [4] | Potency [5]

CC1=CC[C@]2(C(=O)O[C@@H]3O[C@H](CO[C@@H]4O[C@H](CO)[C@@H](O[C@@H]5O[C@@H](C)[C@H](O)[C@@H](O)[C@H]5O)[C@H](O)[C@H]4O)[C@@H](O)[C@H](O)[C@H]3O)CC[C@]3(C)C(CCC4[C@@]5(C)C[C@@H](O)[C@H](O)[C@@](C)(CO)C5CC[C@]43C)C2C1C (stereo not given in full)
inactive: activity change, negative = cytotoxicity [1] 6.64% [at 11.6 µM] | activity change, negative = cytotoxicity [2] 10.1% [at 11.6 µM] | activity change, negative = cytotoxicity [3] -2.91% [at 11.6 µM] | activity change, negative = cytotoxicity [4] 4.72% [at 11.6 µM] | activity change, negative = cytotoxicity [5] -1.58% [at 11.6 µM]

CC(=O)N[C@H](Cc1ccc(O)cc1)C(=O)N[C@H](CCCN=C(N)N)C(=O)N[C@H](Cc1ccccc1)C(N)=O (Ac-[dY]-[dR]-[dF]-NH2)
inactive: Potency [1] | Potency [2] | Potency [3] | Potency [4] | Potency [5]

c1ccc(Nc2nc3c(s2)CCCc2[nH]ncc2-3)nc1
inactive: Potency [1] | Potency [2] | Potency [3] | Potency [4] | Potency [5]

CC1=CC(=O)C2C(C)(C)CC(O)CC2(C)C1CO (stereo not given)
inactive: Potency [1] | Potency [2] | Potency [3] | Potency [4] | Potency [5]

CCC[C@@H]1C[C@@H](C(=O)N[C@@H]([C@H]2O[C@H](SC)[C@H](O)[C@@H](O)[C@@H]2O)[C@@H](C)O)N(C)C1
inactive: Potency [1] | Potency [2] | Potency [3] | Potency [4] | Potency [5]

CC1=CC(=O)C[C@H]2[C@@H]1CC[C@@H](C)[C@]21CO[C@H](c2ccoc2)C1=O
inactive: Potency [1] | Potency [2] | Potency [3] | Potency [4] | Potency [5]

C=C1C(=O)OC2CC(C)=C(C(C)CCCO[C@@H]3O[C@H](CO)[C@@H](O)[C@H](O)[C@H]3O)C(O)C12 (stereo not given in full)
inactive: Potency [1] | Potency [2] | Potency [3] | Potency [4] | Potency [5]

CC(/C=C/C1(O)C2(C)COC1(C)CC(=O)C2)O[C@@H]1O[C@H](CO)[C@@H](O)[C@H](O)[C@H]1O (stereo not given in full)
inactive: Potency [1] | Potency [2] | Potency [3] | Potency [4] | Potency [5]

CC1=C(CC(=O)O)c2cc(F)ccc2C1=Cc1ccc(S(C)(=O)=O)cc1
inactive: Potency [1] | Potency [2] | Potency [3] | Potency [4] | Potency [5]

CC1(C)CC2C(C1)C1(C)CCC13OC3(CO)C2O (stereo not given)
inactive: Potency [1] | Potency [2] | Potency [3] | Potency [4] | Potency [5]

C=C(C)[C@H]1C[C@@H](O)C(=C)CC[C@@H](O)C(=C)[C@@H](O)C1
inactive: Potency [1] | Potency [2] | Potency [3] | Potency [4] | Potency [5]

C/C=C(\C)C(=O)O[C@H]1[C@H](O)[C@]2(COC(C)=O)[C@H](O)C[C@]3(C)C(=CCC4[C@@]5(C)CC[C@H](O[C@@H]6O[C@H](C(=O)O)[C@@H](O[C@@H]7O[C@H](CO)[C@@H](O)[C@H](O)[C@H]7O)[C@H](O)[C@H]6O[C@@H]6O[C@H](CO)[C@@H](O)[C@H](O)[C@H]6O)[C@](C)(CO)C5CC[C@]43C)[C@@H]2CC1(C)C (stereo not given in full)
inactive: activity change, negative = cytotoxicity [1] -1.43% [at 11.6 µM] | activity change, negative = cytotoxicity [2] 25.1% [at 11.6 µM] | activity change, negative = cytotoxicity [3] 20.3% [at 11.6 µM] | activity change, negative = cytotoxicity [4] 0.503% [at 11.6 µM] | activity change, negative = cytotoxicity [5] 7.17% [at 11.6 µM]

COc1ccc(C(O[C@@H]2O[C@H](CO)[C@@H](O)[C@H](O)[C@H]2O)C(CO)Oc2ccc(/C=C/CO)cc2OC)cc1O (stereo not given in full)
inactive: Potency [1] | Potency [2] | Potency [3] | Potency [4] | Potency [5]

CC[C@H]1OC(=O)[C@H](C)[C@@H](OC2C[C@@](C)(OC)[C@@H](O)[C@H](C)O2)[C@H](C)[C@@H](OC2O[C@H](C)C[C@H](NC)[C@H]2O)[C@](C)(O)C[C@@H](C)CN(C)[C@H](C)[C@@H](O)[C@]1(C)O (stereo not given in full)
inactive: Potency [1] | Potency [2] | Potency [3] | Potency [4] | Potency [5]

C[C@@H]1O[C@@H](O[C@H]2[C@H](OC(=O)C34CCC(C)(C)CC3C3=CCC5C6(C)CC(O)C(O[C@@H]7O[C@H](CO)[C@@H](O)[C@H](O)[C@H]7O)C(C)(C(=O)O)C6CCC5(C)C3(CO)CC4)O[C@H](C)[C@H](O)[C@@H]2O)[C@H](O)[C@H](O)[C@H]1O[C@@H]1OC[C@@H](O)[C@H](O)[C@H]1O (stereo not given in full)
inactive: activity change, negative = cytotoxicity [1] 3.81% [at 11.6 µM] | activity change, negative = cytotoxicity [2] 8.42% [at 11.6 µM] | activity change, negative = cytotoxicity [3] 7.96% [at 11.6 µM] | activity change, negative = cytotoxicity [4] 2.58% [at 11.6 µM] | activity change, negative = cytotoxicity [5] 2.79% [at 11.6 µM]

CC(=O)OC[C@]1(O)[C@H]2[C@H](OC(=O)CC(C)C)OC=C(CO[C@@H]3O[C@H](CO)[C@@H](O)[C@H](O)[C@H]3O)[C@H]2C[C@@H]1O
inactive: Potency [1] | Potency [2] | Potency [3] | Potency [4] | Potency [5]

Nc1nonc1C(=Nc1ccc(F)c(Cl)c1)NO
inactive: Potency [1] | Potency [2] | Potency [3] | Potency [4] | Potency [5]

C/C=C(/C)C(=O)O[C@H]1C=C(C)C[C@H](OC(=O)c2ccc(O)cc2)C2[C@](O)(C(C)C)CC[C@@]21C (stereo not given in full)
inactive: Potency [1] | Potency [2] | Potency [3] | Potency [4] | Potency [5]

C=C[C@H]1[C@H](O[C@@H]2O[C@H](CO)[C@@H](O)[C@H](O)[C@H]2O)OC=C(C(=O)OC)[C@H]1C[C@@H]1N[C@H](C(=O)O)Cc2c1[nH]c1ccccc21
inactive: Potency [1] | Potency [2] | Potency [3] | Potency [4] | Potency [5]

COc1cc(-c2cccc(O)c2)cc2c1OCO2
inactive: Potency [1] | Potency [2] | Potency [3] | Potency [4] | Potency [5]

CC1(O)CCC2C(C(=O)O)=COC(OC3OC(CO)C(O)C(O)C3OC(=O)/C=C/c3ccc(O)cc3)C21 (stereo not given)
inactive: Potency [1] | Potency [2] | Potency [3] | Potency [4] | Potency [5]

COc1cc(C2OCC3C(c4ccc(OC5OC(CO)C(O)C(O)C5O)c(OC)c4)OCC23)ccc1O (stereo not given)
inactive: Potency [1] | Potency [2] | Potency [3] | Potency [4] | Potency [5]

CC(=O)N(O)CCCCCN1C(=O)CCC1=O
inactive: Potency [1] | Potency [2] | Potency [3] | Potency [4] | Potency [5]

CC1[C@@H](O)[C@@H](O)C2[C@]3(C)C(C[C@H]4OC(=O)[C@H](O)[C@]1(O)[C@@]24C)C(C)(O)C[C@H](O)[C@H]3O (stereo not given in full)
inactive: Potency [1] | Potency [2] | Potency [3] | Potency [4] | Potency [5]

CC(=O)OC1C(O)CC(O[C@@H]2O[C@H](CO)[C@@H](O)[C@H](O)[C@H]2O)C2CCC3C(=O)OC(c4ccoc4)CC3(C)C21 (stereo not given in full)
inactive: Potency [1] | Potency [2] | Potency [3] | Potency [4] | Potency [5]

CC1=CC(=O)C2C(C)(C)CCCC2(C)C12CCC1(COC(=O)C1)O2 (stereo not given)
inactive: Potency [1] | Potency [2] | Potency [3] | Potency [4] | Potency [5]

— PubChem BioAssay (NCATS)
